Among all 48,000 compounds or so, about 13,000 (27%) showed an effect of 50% or more. Some of the results follow.
Test system: Wolbachia pipientis
Test: Anti-Wolbachia Cell-Based Screen
Format: functional
Parameters: scale not given: in the data most compounds retested in dose-response had high values
Details: 5 µM

SMILES | Percent Effect
CN(C)c1cc(C(=O)N2CCCCC2Cn2cccn2)ccn1 (stereo not drawn) | 105%
CC1(C)CCC(CC(=O)O)c2ccccc21 (stereo not drawn) | 8.259%
CCc1cnc(N2C[C@H]3C[C@H](C(=O)N(C)C)[C@@H](C2)O3)nc1 | -23.08%
Cc1noc(C)c1CN(C)C(=O)NC1CCN(C2CC2)CC1 | -39.67%
COc1nn(C)c2c1CCCN(C(=O)c1cccc(C)n1)C2.O=C(O)C(F)(F)F | 98.8%
CCC[C@H]1CN(Cc2ccc(N(C)C)nc2)C[C@@H]1NC(=O)CO | -10.52%
CN(Cc1ccco1)C[C@H]1OC[C@@H]2CCN(Cc3cccs3)C[C@@H]21.O=C(O)C(F)(F)F.O=C(O)C(F)(F)F | -12.79%
O=C(O)C(F)(F)F.O=C([C@H]1CCCO1)N1CCOC2(CCCN(c3ncccc3F)C2)C1 (stereo partly drawn) | 94.35%
O=C(C1CC=CC1)N1CC[C@@H](O)[C@H]1Cc1cccnc1 | 109.3%
COCCN1CCCC(O)(CN2CCCN(c3ncccn3)CC2)C1=O (stereo not drawn) | -4.112%
Cc1cnc(CN2CCOC(Cn3nc(C)nc3C)C2)cn1 (stereo not drawn) | 1.014%
COc1nc(C)c(C(=O)N2CCc3[nH]nc(C4CCCC4)c3C2)s1 | -0.6209%
COCCC(=O)N1CCCC(c2nc(O)cc(-c3ccncc3)n2)C1 (stereo not drawn) | 119.6%
Cc1cc(C2CCCN(CCCS(C)(=O)=O)C2)n[nH]1 (stereo not drawn) | 81.87%
Cc1cnn(CC2CCCN2Cc2cc(=O)n3c(C)csc3n2)c1 (stereo not drawn) | 1.323%
CNS(=O)(=O)c1ccc(CNC(=O)c2c(C)oc(C)c2C)cc1 | 84.51%
O=C(NC1CC(F)(F)C1)[C@]12COC[C@H]1CN(Cc1ccsc1)C2 | -6.897%
Cc1ccc(-c2noc(CN3CCOC(CN(C)C)C3)n2)cc1F (stereo not drawn) | -11.04%
O=C(O)[C@@H]1CCN(C(=O)c2cscn2)[C@@H]1c1ccc(F)cc1 | 132.5%
COc1cccc(CCC2CCCN(C(=O)c3n[nH]c4c3CCC4)C2)c1 (stereo not drawn) | 9.398%
CC(C)CN1C[C@@H]2CN(S(=O)(=O)c3cccs3)C[C@@H]2C1=O | -12.36%
Cc1nc(C)c(CC(=O)NCc2ccc(F)cc2F)s1 | 12.14%

SMILES | Percent Effect
CC(C)c1ncncc1C(=O)N1CCN(Cc2cccnc2)CC1 | 115.2%
Cc1cnc(N2CC[C@@H]3CN(CCC(C)C)S(=O)(=O)[C@@H]3CC2)nc1 | 7.109%
CNS(=O)(=O)c1cccc(C(C)NCc2cccc(OC)c2)c1 (stereo not drawn) | 4.426%
CN(Cc1ccccc1)C(=O)[C@@H]1Cc2[nH]cnc2CN1C | 13.33%
CCc1ccc(CN2CCN(CCOC)[C@@H]3CS(=O)(=O)C[C@@H]32)cc1 | -8.66%
O=C(O)C(F)(F)F.O=C(O)C(F)(F)F.c1ccc(CN2CCc3ncnc(-c4cccnc4)c3CC2)nc1 | 17.47%
CCC[C@@H]1CN(C(=O)c2ccccc2-c2ccccc2)C[C@H]1N(C)C | -11.45%
CC(C)OCCCNC(=O)Nc1cccc2ncccc12 | -8.776%
O=C(O)C(F)(F)F.O=C1CC[C@]2(CC[C@@H](NC3CCOCC3)CC2)N1Cc1ccccc1 | -21.38%
Cc1nc(CN2CCn3cc(CNC(=O)C4CCC4)nc3C2)cs1.O=C(O)C(F)(F)F | -18.19%
c1cc(C2CCN(Cc3nc(C4CC4)no3)CC2)[nH]n1 | 45.49%
Cc1ncsc1CN(C)C(=O)CC1CCOc2ccccc21 (stereo not drawn) | 5.103%
Cn1ccc(C(=O)N2CCC3(CCC(=O)N(C4CCCC4)C3)CC2)n1 | 5.203%
Cc1nc(COC(=O)c2cccc3c2OCCO3)cs1 | 117.7%
Cc1cc(C(=O)Nc2ccnc(OC3CCOC3)c2)c(C)o1 (stereo not drawn) | -9.731%
CN(C)C(=O)NC1COC2(CCN(S(=O)(=O)c3ccccc3)CC2)C1 (stereo not drawn) | 5.169%
CCc1nccn1CC(=O)Nc1cccc(C(=O)N(C)C)c1 | 117.3%
O=C(c1cnccn1)N1CC[C@H]2[C@H]1CCN2S(=O)(=O)C1CC1 | -1.574%
CN(C)C(=O)c1c[nH]nc1C1CCN(S(=O)(=O)c2cccc(Cl)c2)CC1 | 103%
CN1CC(c2ccccc2)CC2(CCN(C(=O)c3ccccc3)CC2)C1 (stereo not drawn) | 1.137%
Cc1cc(-c2nn(C)c(Cl)c2CN2CCC3(CC2)[C@H](O)C[C@@H]3O)no1 | 0.9032%
CS(=O)(=O)NC1CCN(C(=O)c2ccc(F)cc2)CC1 | 22.77%

SMILES | Percent Effect
Fc1ccc(Cn2ncc3c2CN(c2ncccn2)C3)cc1 | -12.4%
Cc1ccccc1OCCC(=O)N1CCc2nc(C)n(C)c(=O)c2CC1 | 7.029%
C[C@H]1C[C@H]2CN(C(=O)C3=CCCC3)CC[C@H]2O1 | -4.42%
CNC(=O)c1cc2c(nc1N(C)C)CCN(S(=O)(=O)N(C)C)CC2.O=C(O)C(F)(F)F | -4.998%
Cc1nn(C)cc1CN1CCc2nc3sccc3c(=O)n2CC1 | 108%
c1cnn(CCNCc2nnc(C3CC3)o2)c1 | -6.862%
COc1c(C2CCCN2C(=O)c2ccc3c(c2)OCO3)c(C)nn1C (stereo not drawn) | 110.4%
Cc1ccccc1-n1cnnc1SCCOCC1CCCO1 (stereo not drawn) | -11.81%
Cc1nc(CCNC(=O)CC2CCN(C(C)C)CC2)sc1Cl | -9.554%
O=C(c1ccnnc1)N1C[C@H](Oc2cccnc2)[C@H]2OCCC[C@H]21 | -6.406%
O=C(c1ccc2[nH]nnc2c1)N1CCCC(n2cccn2)C1 (stereo not drawn) | -7.495%
NC(=O)c1cc(C2CCCN(CCCOc3ccccc3)C2)n[nH]1 (stereo not drawn) | -3.314%
CC(C)COC(C)C(=O)NCc1ccc(Cn2ccnc2)cc1 (stereo not drawn) | 0.5486%
CC(C)c1cc(N2CCC(NS(C)(=O)=O)CC2)n2nccc2n1 | -0.6269%
CN(C)C(=O)N[C@@H]1CN(S(C)(=O)=O)[C@@H]2CCCO[C@@H]21 | -12.16%
Cc1nccn1CC1CCCN1S(=O)(=O)Cc1ccccc1F (stereo not drawn) | -7.214%
CCCN1CCC(Nc2cc(-c3ccccc3)ccc2OC)CC1 | 9.804%
Cc1nn(C)c(C)c1CCC(=O)NCc1cccnc1OC1CCCC1 | 8.443%
CCO[C@H]1C[C@@H](O)C12CCN(S(=O)(=O)c1ccccc1OC)CC2 | -9.049%
CCn1cnnc1CNC(=O)Cc1ccc2c(c1)OCCO2 | 101.5%
CCN(Cc1ccc2cccc(O)c2n1)CC1CCCO1 (stereo not drawn) | 12.41%
CCCc1ccc(OC23CCCN(CC2)C3)c(OC)c1 (stereo not drawn) | 112.6%

SMILES | Percent Effect
CCN(CC)C(=O)c1nnn(Cc2ccccc2)c1OC | 4.418%
CCCc1ncc(C(=O)N2CCOC(c3nc(C)n[nH]3)C2)s1 (stereo not drawn) | 1.166%
COCCN1CCCC2(CCN(c3nccnc3N(C)C)C2)C1=O (stereo not drawn) | -5.787%
CCC(Nc1nc(C)nc2onc(C)c12)c1nc(C)c(C)s1 (stereo not drawn) | 99.23%
CCc1nccc(CN2CCC(CNC(=O)c3occc3C)C2)n1 (stereo not drawn) | -2.673%
CCOCC(=O)Nc1ncn(Cc2cccc(Br)c2)n1 | 5.844%
Cc1ccc(CN(Cc2cc(=O)n3cccc(C)c3n2)C(C)C)o1 | 2.311%
CC(C)(C)c1ncc2c(n1)CN(C(=O)c1ccc(-c3nc[nH]n3)cc1)C2 | -2.467%
Cc1nn(C)c(Oc2ccc(Cl)cc2)c1CN1CC[C@H](CO)[C@@H](O)C1 | -1.259%
Cc1cc(NC(N)=O)ccc1OCC(F)(F)F | 6.991%
c1coc(-c2nc(CN3CCOC(Cn4cccn4)C3)cs2)c1 (stereo not drawn) | 16.31%
CC(C)[C@@H]1CN(C(=O)c2ccsc2)C[C@H]1C(=O)O | 124.9%
CCN(CC)C(=O)Cn1ccc2cc(NC(=O)C3CC3)ccc21 | -9.83%
CC(CCn1cccn1)NCc1n[nH]c2c1CCCCC2 (stereo not drawn) | -18.85%
COc1ccc(C(C(=O)O)N2CCN(C3CCCC3)CC2)cc1C (stereo not drawn) | 19.06%
O=S(=O)(Nc1ccc(N2CCOCC2)cn1)c1cccc(F)c1 | 2.193%
CC(=O)N1CCC2(CC1)CN(C(=O)c1cccc3[nH]ccc13)CCO2 | -6.539%
Cc1cn(CC(=O)NC2CCN(C(=O)C3CC3)CC2)c2ccccc12 | 4.79%
O=C1NCCCCC1SCc1coc(-c2cccc(F)c2)n1 (stereo not drawn) | -23.71%
N#Cc1cccc(C(=O)N2CCC(Nc3cccnn3)CC2)c1 | 94.09%
CC(C)CCN1C2(CCN(C(=O)N(C)C)C2)c2ccccc2S1(=O)=O (stereo not drawn) | 108.8%
CCCC1(CO)CCCN(C(=O)CNC(N)=O)C1 (stereo not drawn) | 100.2%

SMILES | Percent Effect
Cc1cccc(=O)n1CCCNc1nc(N(C)C)nc2c1CCNCC2 | -26.54%
O=C(C1CCOC1)N1CCN(CC(F)(F)F)c2ccccc21 (stereo not drawn) | 125.3%
O=C1CN(CC2CC2)Cc2nc(NCc3ccccc3)sc21 | 59.83%
CNC(=O)NC(=O)C(C)Nc1ccccc1OCCOC (stereo not drawn) | -4.777%
Cc1ncc(-c2ccnc(N[C@@H](C)CO)n2)c(C2CCCCC2)n1 | 99.14%
Cn1cc(C(=O)CC2CCCN2C(=O)c2ccncc2F)cn1 (stereo not drawn) | 96.19%
CC(C(=O)NCc1ccc(N2CCNC(=O)C2)cc1)c1cccs1 (stereo not drawn) | 88.68%
O=C(O)C(F)(F)F.O=C(O)C(F)(F)F.O=C(O)C(F)(F)F.c1cnc(NCc2noc3c2CN(CCN2CCCC2)CC3)nc1 | -9.81%
CC(=O)N1CC(=O)N(c2ccccc2)CC12CCN(Cc1nccs1)C2.O=C(O)C(F)(F)F (stereo not drawn) | -14.31%
O=C(O)C(F)(F)F.O=C(c1cccc(O)c1)N1CCC2(CCN2c2ncccn2)C1 (stereo not drawn) | 103.8%
O=C([C@@H]1CC[C@@H]2[C@@H](CCN2c2ncccn2)O1)N1CCCO1 | 3.223%
O=C(O)C1(Oc2ccccc2)CCN(c2ccncc2)CC1 | -10.06%
CN(Cc1nnc(-c2ccco2)o1)CC1CCCN1c1cccnn1 (stereo not drawn) | 6.587%
O=C(c1cccc(F)c1)N1CCCN(Cc2cscn2)CC1 | 112.5%
O=C(NCc1ccccc1Cn1ccnc1)N1CCOCC1 | -11.31%
COc1ccc(N2CCC(NC(=O)c3sccc3C)CC2)cc1 | 79.74%
CN1C[C@@H]2COC[C@]2(C(=O)NCCc2cccs2)C1.O=C(O)C(F)(F)F | -4.441%
CCc1ccccc1OCCN1CC[C@@]2(O)CCNC[C@H]2C1 | 3.949%
O=C(O)C(F)(F)F.O=C(O)C(F)(F)F.O=C(O)C(F)(F)F.c1ccc(CN2CCc3ncnc(N4CCCC4)c3CC2)nc1 | 8.605%
CN(C)C(=O)CN1CCc2ncnc(N(C)C)c2CC1.O=C(O)C(F)(F)F | 89.81%

— ChEMBL document CHEMBL3988442, “University of Dundee, Small-Polar-MMV Screening Library” (2021)
